Legend:
Test in all cases: DAPPL (digital affinity profiling via proximity ligation, sequencing); 10 mM Tris-HCl pH 7.5, 50 mM NaCl, 1 mM DTT, 4% glycerol, room temperature, 30 min; GST-TFs on glutathione beads, 16-mer random dsDNA library, 0.1% formaldehyde crosslink after washing; high values mean tight binding
[1] = molecular target: T1, FLI1 (Homo sapiens, UniProt Q01543 1-452); settings: protein: recombinant; tags: N-terminal GST; dsDNA, one strand shown
T1 sequence: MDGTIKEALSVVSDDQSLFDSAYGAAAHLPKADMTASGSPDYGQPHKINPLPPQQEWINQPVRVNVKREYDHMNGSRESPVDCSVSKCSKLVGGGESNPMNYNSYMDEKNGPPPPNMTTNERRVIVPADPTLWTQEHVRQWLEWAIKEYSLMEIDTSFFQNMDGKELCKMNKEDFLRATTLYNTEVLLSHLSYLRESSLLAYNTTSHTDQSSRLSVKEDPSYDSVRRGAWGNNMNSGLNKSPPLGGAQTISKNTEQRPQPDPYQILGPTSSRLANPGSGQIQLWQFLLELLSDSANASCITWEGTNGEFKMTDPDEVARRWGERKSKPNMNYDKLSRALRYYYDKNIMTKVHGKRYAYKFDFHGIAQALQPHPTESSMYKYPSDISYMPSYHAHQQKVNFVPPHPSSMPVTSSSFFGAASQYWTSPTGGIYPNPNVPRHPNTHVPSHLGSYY
In short: (§1)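 After expression in yeast as GST fusions, human transcription factors were bound to glutathione beads, DNA-barcoded and mixed with a tag-only sample. The pools were incubated with 200 nmole of a 16-mer random double-stranded DNA library in Tris/NaCl/DTT/glycerol buffer (30 min, room temperature), washed and crosslinked with 0.1% formaldehyde. Proximity ligation with BsaI/T4 ligase ran for 1 h at 37 °C, before PCR amplification and sequencing on an Illumina NextSeq500. Binding signal is a hexamer's read frequency for a factor divided by its frequency for the tag-only sample.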

[2] = molecular target: T2, ELK1 (Homo sapiens, UniProt P19419 1-428); settings: protein: recombinant; tags: N-terminal GST; dsDNA, one strand shown
T2 sequence: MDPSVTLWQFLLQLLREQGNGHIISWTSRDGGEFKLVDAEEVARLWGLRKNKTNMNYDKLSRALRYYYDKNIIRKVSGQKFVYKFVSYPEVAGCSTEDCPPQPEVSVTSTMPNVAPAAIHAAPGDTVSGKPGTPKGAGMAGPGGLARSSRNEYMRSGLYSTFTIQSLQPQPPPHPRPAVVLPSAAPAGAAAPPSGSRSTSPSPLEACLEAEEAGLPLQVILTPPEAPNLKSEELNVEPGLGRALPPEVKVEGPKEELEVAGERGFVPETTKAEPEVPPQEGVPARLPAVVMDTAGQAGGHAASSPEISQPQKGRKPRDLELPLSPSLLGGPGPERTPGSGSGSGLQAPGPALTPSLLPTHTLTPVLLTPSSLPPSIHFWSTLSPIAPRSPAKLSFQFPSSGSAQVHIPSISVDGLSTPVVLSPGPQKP
In short: as §1

[3] = molecular target: T3, GABPA (Homo sapiens, UniProt Q06546 1-454); settings: protein: recombinant; tags: N-terminal GST; dsDNA, one strand shown
T3 sequence: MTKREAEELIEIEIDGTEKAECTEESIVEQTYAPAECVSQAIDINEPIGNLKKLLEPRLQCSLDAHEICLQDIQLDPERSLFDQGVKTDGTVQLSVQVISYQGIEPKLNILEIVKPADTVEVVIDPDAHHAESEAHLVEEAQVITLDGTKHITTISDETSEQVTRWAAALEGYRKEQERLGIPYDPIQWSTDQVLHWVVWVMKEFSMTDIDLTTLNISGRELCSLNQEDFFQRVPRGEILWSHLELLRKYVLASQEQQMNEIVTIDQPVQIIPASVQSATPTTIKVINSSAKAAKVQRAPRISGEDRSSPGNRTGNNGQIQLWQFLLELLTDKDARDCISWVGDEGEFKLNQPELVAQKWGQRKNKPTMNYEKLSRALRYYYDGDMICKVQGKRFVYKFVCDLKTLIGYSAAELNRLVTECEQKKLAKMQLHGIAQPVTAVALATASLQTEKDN
In short: as §1

[4] = molecular target: T4, ERG (Homo sapiens, UniProt P11308 1-479); settings: protein: recombinant; tags: N-terminal GST; dsDNA, one strand shown
T4 sequence: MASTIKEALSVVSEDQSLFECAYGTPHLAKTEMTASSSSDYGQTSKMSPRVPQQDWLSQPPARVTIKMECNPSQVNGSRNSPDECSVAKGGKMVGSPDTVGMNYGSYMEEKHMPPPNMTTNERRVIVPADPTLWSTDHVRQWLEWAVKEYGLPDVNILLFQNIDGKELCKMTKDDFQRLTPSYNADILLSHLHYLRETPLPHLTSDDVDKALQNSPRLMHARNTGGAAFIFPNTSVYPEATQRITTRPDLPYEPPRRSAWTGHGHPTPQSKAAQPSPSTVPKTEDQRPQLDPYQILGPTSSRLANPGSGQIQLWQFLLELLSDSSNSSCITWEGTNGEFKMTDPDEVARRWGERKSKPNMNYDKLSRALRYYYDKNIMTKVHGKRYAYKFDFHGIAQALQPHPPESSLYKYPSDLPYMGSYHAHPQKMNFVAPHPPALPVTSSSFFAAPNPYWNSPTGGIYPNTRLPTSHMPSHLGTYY
In short: as §1

[5] = molecular target: ELF1 (Homo sapiens, UniProt P32519 1-619); settings: protein: recombinant; tags: N-terminal GST; dsDNA, one strand shown
In short: as §1

[6] = molecular target: T5, EHF (Homo sapiens, UniProt Q9NZC4 1-300); settings: protein: recombinant; tags: N-terminal GST; dsDNA, one strand shown
T5 sequence: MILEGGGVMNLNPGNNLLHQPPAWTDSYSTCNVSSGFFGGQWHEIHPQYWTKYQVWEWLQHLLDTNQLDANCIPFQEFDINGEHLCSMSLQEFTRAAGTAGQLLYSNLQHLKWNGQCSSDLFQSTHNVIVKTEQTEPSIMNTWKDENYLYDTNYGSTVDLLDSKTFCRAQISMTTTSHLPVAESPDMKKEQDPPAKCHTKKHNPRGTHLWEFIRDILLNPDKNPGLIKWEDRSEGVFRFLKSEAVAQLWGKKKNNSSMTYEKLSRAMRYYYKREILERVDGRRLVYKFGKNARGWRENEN
In short: as §1

[7] = molecular target: SPI1 (Homo sapiens, UniProt P17947 1-270); settings: protein: recombinant; tags: N-terminal GST; dsDNA, one strand shown
In short: as §1

[8] = molecular target: SPIB (Homo sapiens, UniProt Q01892 1-262); settings: protein: recombinant; tags: N-terminal GST; dsDNA, one strand shown
In short: as §1

[9] = molecular target: T6, ELK3 (Homo sapiens, UniProt P41970 1-407); settings: protein: recombinant; tags: N-terminal GST; dsDNA, one strand shown
T6 sequence: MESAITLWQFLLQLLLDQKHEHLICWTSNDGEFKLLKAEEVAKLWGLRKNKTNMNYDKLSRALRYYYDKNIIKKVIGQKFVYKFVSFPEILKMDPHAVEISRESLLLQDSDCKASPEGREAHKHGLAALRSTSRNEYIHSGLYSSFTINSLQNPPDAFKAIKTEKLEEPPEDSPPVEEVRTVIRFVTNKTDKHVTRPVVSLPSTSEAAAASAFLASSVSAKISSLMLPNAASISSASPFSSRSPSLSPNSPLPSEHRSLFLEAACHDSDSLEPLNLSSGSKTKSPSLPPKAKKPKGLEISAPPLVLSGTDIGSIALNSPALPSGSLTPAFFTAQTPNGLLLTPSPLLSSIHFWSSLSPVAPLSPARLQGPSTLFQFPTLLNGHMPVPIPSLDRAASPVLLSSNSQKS
In short: as §1

[10] = molecular target: T7, FEV (Homo sapiens, UniProt Q99581 1-238); settings: protein: recombinant; tags: N-terminal GST; dsDNA, one strand shown
T7 sequence: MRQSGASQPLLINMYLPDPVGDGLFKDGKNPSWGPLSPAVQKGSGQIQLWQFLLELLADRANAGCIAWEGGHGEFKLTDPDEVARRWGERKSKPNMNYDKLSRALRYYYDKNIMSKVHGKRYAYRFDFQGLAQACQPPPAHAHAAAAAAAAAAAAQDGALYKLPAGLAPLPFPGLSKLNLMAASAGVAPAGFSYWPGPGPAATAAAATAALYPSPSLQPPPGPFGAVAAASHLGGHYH
In short: as §1

[11] = molecular target: ETV5 (Homo sapiens, UniProt P41161 1-510); settings: protein: recombinant; tags: N-terminal GST; dsDNA, one strand shown
In short: as §1

[12] = molecular target: HSF1 (Homo sapiens, UniProt Q00613 1-529); settings: protein: recombinant; tags: N-terminal GST; chain copies: 3; dsDNA, one strand shown
In short: as §1

[13] = molecular target: T8, SPIC (Homo sapiens, UniProt Q8N5J4 1-248); settings: protein: recombinant; tags: N-terminal GST; dsDNA, one strand shown
T8 sequence: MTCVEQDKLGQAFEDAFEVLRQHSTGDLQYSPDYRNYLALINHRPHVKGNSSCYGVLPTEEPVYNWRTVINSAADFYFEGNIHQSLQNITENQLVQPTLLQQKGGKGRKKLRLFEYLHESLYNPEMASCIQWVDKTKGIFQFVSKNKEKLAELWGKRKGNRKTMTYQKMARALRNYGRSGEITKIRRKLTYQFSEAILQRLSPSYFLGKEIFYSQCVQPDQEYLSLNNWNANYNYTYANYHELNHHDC
In short: as §1

[14] = molecular target: ELF4 (Homo sapiens, UniProt Q99607 1-663); settings: protein: recombinant; tags: N-terminal GST; dsDNA, one strand shown
In short: as §1

[15] = molecular target: T9, ELK4 (Homo sapiens, UniProt P28324-2 1-405); settings: protein: recombinant; tags: N-terminal GST; dsDNA, one strand shown
T9 sequence: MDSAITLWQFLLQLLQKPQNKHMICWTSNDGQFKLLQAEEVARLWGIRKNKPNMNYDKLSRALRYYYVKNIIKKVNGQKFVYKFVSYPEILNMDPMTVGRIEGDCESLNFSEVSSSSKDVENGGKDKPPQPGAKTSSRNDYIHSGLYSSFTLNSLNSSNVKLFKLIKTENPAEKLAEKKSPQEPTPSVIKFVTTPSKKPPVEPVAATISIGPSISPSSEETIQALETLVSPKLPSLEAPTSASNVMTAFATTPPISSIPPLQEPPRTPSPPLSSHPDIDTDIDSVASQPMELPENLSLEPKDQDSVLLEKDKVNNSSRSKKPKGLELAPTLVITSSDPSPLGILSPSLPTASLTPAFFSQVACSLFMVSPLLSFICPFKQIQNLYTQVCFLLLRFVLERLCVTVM
In short: as §1

[16] = molecular target: T10, ETV2 (Homo sapiens, UniProt O00321 1-342); settings: protein: recombinant; tags: N-terminal GST; dsDNA, one strand shown
T10 sequence: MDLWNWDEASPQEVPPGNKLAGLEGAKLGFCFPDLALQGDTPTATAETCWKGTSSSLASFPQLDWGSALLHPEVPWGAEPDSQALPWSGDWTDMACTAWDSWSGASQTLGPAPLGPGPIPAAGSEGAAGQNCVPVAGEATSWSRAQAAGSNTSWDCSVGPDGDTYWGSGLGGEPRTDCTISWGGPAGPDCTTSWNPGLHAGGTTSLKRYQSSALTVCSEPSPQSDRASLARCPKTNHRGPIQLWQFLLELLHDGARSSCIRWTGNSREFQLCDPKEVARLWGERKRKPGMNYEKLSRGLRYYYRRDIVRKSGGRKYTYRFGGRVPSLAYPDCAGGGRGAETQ
In short: as §1

[17] = molecular target: T11, ELF3 (Homo sapiens, UniProt P78545 1-371); settings: protein: recombinant; tags: N-terminal GST; dsDNA, one strand shown
T11 sequence: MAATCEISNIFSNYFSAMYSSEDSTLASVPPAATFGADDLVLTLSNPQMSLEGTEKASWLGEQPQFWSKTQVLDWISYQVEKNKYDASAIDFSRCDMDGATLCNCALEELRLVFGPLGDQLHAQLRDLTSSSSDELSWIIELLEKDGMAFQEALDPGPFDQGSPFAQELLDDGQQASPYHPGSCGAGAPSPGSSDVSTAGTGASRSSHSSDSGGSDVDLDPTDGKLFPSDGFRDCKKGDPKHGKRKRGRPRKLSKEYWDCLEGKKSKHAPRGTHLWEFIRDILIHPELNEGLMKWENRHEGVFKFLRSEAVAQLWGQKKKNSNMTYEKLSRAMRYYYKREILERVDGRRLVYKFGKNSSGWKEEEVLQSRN
In short: as §1

[18] = molecular target: CRX (Homo sapiens, UniProt O43186 1-299); settings: protein: recombinant; tags: N-terminal GST; dsDNA, one strand shown
In short: as §1

[19] = molecular target: ETV1 (Homo sapiens, UniProt P50549 1-477); settings: protein: recombinant; tags: N-terminal GST; dsDNA, one strand shown
In short: as §1

ELF4, sequence (Q99607 whole entry): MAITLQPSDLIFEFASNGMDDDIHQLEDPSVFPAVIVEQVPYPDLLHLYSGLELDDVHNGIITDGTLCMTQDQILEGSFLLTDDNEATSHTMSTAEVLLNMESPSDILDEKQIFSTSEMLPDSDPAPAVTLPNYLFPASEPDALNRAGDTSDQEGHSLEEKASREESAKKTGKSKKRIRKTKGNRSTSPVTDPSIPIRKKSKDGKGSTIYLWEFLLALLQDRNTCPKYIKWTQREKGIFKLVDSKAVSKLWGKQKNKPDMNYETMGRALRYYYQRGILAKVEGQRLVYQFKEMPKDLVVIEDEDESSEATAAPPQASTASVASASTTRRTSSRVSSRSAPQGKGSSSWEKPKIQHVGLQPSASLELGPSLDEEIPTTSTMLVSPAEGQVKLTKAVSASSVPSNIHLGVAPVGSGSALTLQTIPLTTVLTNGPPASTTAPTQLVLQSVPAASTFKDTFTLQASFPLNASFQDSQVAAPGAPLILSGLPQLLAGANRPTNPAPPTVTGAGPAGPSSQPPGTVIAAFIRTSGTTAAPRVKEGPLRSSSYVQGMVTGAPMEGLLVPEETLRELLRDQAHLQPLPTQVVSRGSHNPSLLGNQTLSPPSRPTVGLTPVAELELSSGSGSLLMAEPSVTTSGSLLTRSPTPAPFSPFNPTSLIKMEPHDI
ELF1, sequence (P32519 whole entry): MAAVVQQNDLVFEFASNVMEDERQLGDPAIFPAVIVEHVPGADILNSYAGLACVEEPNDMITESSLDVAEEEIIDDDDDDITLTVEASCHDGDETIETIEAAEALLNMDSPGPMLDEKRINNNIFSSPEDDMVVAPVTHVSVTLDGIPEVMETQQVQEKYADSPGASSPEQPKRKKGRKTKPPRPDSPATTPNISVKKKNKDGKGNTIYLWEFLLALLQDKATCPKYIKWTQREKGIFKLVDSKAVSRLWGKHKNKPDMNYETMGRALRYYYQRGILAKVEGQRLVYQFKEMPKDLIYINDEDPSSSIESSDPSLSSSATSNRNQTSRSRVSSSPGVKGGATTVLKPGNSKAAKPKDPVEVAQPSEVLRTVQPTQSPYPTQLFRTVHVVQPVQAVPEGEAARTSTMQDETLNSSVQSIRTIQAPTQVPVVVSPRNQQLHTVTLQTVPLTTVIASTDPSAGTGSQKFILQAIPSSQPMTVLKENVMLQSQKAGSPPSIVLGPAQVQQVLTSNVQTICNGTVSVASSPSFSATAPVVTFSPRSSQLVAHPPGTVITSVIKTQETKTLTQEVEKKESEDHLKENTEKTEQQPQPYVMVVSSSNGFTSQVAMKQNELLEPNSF
SPIB, sequence (Q01892 whole entry): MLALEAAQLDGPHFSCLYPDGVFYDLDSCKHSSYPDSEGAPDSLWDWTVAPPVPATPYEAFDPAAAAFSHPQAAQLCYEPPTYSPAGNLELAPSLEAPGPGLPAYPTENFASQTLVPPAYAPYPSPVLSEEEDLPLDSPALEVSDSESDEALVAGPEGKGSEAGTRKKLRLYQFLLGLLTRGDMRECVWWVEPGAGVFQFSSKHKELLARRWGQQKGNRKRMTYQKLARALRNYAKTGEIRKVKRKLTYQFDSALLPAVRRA
ETV5, sequence (P41161 whole entry): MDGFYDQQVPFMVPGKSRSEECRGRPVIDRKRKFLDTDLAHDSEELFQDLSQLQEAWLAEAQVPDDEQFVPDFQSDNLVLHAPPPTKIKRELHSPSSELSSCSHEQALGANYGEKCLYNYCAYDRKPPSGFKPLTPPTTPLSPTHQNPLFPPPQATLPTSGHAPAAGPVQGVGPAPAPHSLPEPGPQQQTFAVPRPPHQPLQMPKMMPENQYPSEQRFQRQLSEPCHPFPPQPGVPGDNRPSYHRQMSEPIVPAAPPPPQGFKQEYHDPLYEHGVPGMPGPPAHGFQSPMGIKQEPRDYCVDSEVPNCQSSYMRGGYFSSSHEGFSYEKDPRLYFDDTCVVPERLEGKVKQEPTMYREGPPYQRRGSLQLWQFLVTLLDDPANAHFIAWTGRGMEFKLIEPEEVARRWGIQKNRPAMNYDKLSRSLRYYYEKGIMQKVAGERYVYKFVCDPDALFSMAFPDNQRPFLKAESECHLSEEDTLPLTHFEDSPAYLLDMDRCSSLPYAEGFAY
HSF1, sequence (Q00613 whole entry): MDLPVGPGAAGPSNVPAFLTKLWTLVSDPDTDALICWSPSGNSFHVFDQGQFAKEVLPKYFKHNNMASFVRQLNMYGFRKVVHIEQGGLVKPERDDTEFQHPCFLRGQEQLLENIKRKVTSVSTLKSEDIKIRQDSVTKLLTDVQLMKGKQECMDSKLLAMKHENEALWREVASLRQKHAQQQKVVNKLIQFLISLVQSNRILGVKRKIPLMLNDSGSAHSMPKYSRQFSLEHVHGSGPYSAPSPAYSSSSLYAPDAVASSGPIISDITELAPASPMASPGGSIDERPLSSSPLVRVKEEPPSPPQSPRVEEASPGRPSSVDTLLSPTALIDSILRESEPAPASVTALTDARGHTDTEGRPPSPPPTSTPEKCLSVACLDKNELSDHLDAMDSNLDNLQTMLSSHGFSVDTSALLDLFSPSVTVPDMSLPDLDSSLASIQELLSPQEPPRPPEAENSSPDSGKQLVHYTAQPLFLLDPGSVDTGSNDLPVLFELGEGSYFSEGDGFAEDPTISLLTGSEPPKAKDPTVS
CRX, sequence (O43186 whole entry): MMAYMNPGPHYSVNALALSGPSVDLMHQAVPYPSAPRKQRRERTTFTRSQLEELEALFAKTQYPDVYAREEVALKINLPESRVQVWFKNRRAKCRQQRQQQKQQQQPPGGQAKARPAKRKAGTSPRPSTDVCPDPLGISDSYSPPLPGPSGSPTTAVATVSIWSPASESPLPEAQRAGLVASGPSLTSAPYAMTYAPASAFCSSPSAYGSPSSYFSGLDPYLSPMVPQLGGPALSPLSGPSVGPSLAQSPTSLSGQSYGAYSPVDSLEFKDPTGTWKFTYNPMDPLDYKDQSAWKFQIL
ETV1, sequence (P50549 whole entry): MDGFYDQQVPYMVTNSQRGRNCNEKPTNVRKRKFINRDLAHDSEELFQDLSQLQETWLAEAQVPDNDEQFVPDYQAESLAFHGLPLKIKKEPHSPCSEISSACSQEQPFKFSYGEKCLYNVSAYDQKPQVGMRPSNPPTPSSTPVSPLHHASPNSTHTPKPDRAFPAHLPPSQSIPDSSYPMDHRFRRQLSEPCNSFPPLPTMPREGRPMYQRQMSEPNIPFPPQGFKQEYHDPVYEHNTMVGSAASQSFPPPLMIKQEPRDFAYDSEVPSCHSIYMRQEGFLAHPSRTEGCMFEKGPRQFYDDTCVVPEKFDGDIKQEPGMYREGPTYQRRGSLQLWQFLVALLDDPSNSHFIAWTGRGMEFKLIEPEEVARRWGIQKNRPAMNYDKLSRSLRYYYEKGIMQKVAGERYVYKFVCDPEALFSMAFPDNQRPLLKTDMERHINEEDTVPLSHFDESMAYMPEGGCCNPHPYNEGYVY

**Q.** Which binding signal [1] does the source give for TTTCCA here?
**A.** 1.37 fold enrichment (6-mer frequency, TF over GST control)

**Q.** And the binding signal [2]?
**A.** 1.31 fold enrichment (6-mer frequency, TF over GST control)

**Q.** And the binding signal [3]?
**A.** 1.39 fold enrichment (6-mer frequency, TF over GST control)

**Q.** And the binding signal [4]?
**A.** 1.23 fold enrichment (6-mer frequency, TF over GST control)

**Q.** What about the binding signal [5] of the same sequence?
**A.** 1.36 fold enrichment (6-mer frequency, TF over GST control)

**Q.** And the binding signal [6]?
**A.** 1.27 fold enrichment (6-mer frequency, TF over GST control)

**Q.** And the binding signal [7]?
**A.** 1.37 fold enrichment (6-mer frequency, TF over GST control)

**Q.** What about the binding signal [8] of the same sequence?
**A.** 1.39 fold enrichment (6-mer frequency, TF over GST control)

**Q.** And the binding signal [9]?
**A.** 1.31 fold enrichment (6-mer frequency, TF over GST control)

**Q.** What about the binding signal [10] of the same sequence?
**A.** 1.34 fold enrichment (6-mer frequency, TF over GST control)

**Q.** And the binding signal [11]?
**A.** 1.28 fold enrichment (6-mer frequency, TF over GST control)

**Q.** And the binding signal [12]?
**A.** 2.18 fold enrichment (6-mer frequency, TF over GST control)

**Q.** What about the binding signal [13] of the same sequence?
**A.** 1.18 fold enrichment (6-mer frequency, TF over GST control)

**Q.** And the binding signal [14]?
**A.** 1.39 fold enrichment (6-mer frequency, TF over GST control)

**Q.** What about the binding signal [15] of the same sequence?
**A.** 1.39 fold enrichment (6-mer frequency, TF over GST control)

**Q.** What about the binding signal [16] of the same sequence?
**A.** 1.22 fold enrichment (6-mer frequency, TF over GST control)

**Q.** What about the binding signal [17] of the same sequence?
**A.** 1.19 fold enrichment (6-mer frequency, TF over GST control)

**Q.** What about the binding signal [18] of the same sequence?
**A.** 1.61 fold enrichment (6-mer frequency, TF over GST control)

**Q.** What about the binding signal [19] of the same sequence?
**A.** 1.22 fold enrichment (6-mer frequency, TF over GST control)
